In PubChem BioAssay:
Several values for one entry are separate records, joined by “and”; a condition that tells them apart may be missing. Equal entries are not always repeated. Activity calls are given as the source filed them.

Assays:
[1] = optical density shifts of acrAB sulA E. coli – strain DRC41, OD650, 48 h, E. coli filamentation inducer project, primary screen (AID 1152); conditions: higher = more signal, called active from +8 up or from −8 down;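 note: E. coli MC1000 strain DRC41 lacking acrAB efflux pump and sulA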
[2] = probe aLefty1 binding on compound microarray – biochemical, small-molecule microarray, 635/667 nm fluorescence, primary screen (AID 1153); conditions: higher = more signal;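 note: score merges spot fluorescence with signal-to-noise ratio from the scanned slide images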
[3] = plasmodial surface anion channel blockers, osmotic lysis – cell-based, P. falciparum Indochina, OD700, 1 h, primary screen (AID 1154); conditions: P. falciparum Indochina infected RBC osmotic lysis, higher = more signal, called active from +8 up or from −8 down
[4] = plasmodial surface anion channel blockers, osmotic lysis – cell-based, P. falciparum Indochina, OD700, 2 h, primary screen (AID 1155);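 note: lysis reports solute entry through the parasite surface anion channel PSAC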; conditions: P. falciparum Indochina infected erythrocytes, higher = more signal, called active from +8 up or from −8 down
[5] = changes in parasitized red cell lysis, either direction – P. falciparum Indochina, OD700, 3 h, PSAC antagonist project, primary screen (AID 1156); conditions: P. falciparum-infected erythrocytes, osmotic lysis, higher = more signal, called active from +8 up or from −8 down
[6] = plasmodial surface anion channel blockers, osmotic lysis – cell-based, P. falciparum Indochina, OD700, 18 h, primary screen (AID 1157); conditions: P. falciparum Indochina infected erythrocytes, osmotic lysis OD700, 18 h; higher = more signal, called active from +8 up or from −8 down
[7] = S6 kinase pathway phospho-S6 level changes – cell-based, A549, cytoblot, luminescence, serum-stimulated, primary screen (AID 1158); conditions: 5 h, higher = more signal;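 note: serum-stimulated A549 lung adenocarcinoma cells; signal is phosphorylated S6 detected by cytoblot immunostaining with HRP secondary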
[8] = biological target: NADPH oxidase 2 (Homo sapiens) (UniProt P04839); assay: compounds shifting NOX2 Amplex Red fluorescence – cell-based, HEK293-NOX2, PMA-stimulated, NOX inhibitor project, primary screen (AID 1159); conditions: 45 min, higher = more signal, called active from +8 up or from −8 down; note: test concentration not given here
[9] = biological target: NADPH oxidase 4 (Homo sapiens) (UniProt Q9NPH5); assay: compounds shifting NOX4 Amplex Red fluorescence – cell-based, HEK293-NOX4, tetracycline-induced, NOX inhibitor project, primary screen (AID 1160); conditions: HEK293-NOX4, Amplex Red H2O2 fluorescence, 45 min; higher = more signal, called active from +8 up or from −8 down
[10] = biological target: NADPH oxidase 5 (Homo sapiens) (UniProt Q96PH1); assay: compounds shifting NOX5 Amplex Red fluorescence – cell-based, HEK293-NOX5, NOX inhibitor project, primary screen (AID 1161); conditions: HEK293-NOX5, ionomycin, 45 min, higher = more signal
[11] = compound effects on lung adenocarcinoma cell viability – A549, calcein-AM fluorescence, 48 h, basal, profiling panel (AID 1162); conditions: higher = more signal; note: test concentration not given here
[12] = compound effects on differentiated 3T3-L1 adipocyte viability – cell-based, 3T3-L1 adipocytes, calcein-AM fluorescence, 48 h, basal, profiling panel (AID 1163); conditions: 3T3-L1 adipocytes viability, higher = more signal; note: test concentration not given here
[13] = compound effects on hepatocellular carcinoma cell viability – HepG2, calcein-AM fluorescence, 48 h, basal, profiling panel (AID 1164); conditions: higher = more signal; note: test concentration not given here
[14] = compound effects on multiple myeloma cell viability – MM1S, calcein-AM fluorescence, 48 h, basal, profiling panel (AID 1165); conditions: higher = more signal; note: test concentration not given here
[15] = calcein-AM signal in unstimulated myeloma cells – cell-based, calcein-AM fluorescence, 48 h, PK04 Diversity Set, profiling panel (AID 1166); conditions: RPMI8226 myeloma viability, higher = more signal;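 note: cells grown under basal conditions without added stimulus; test concentration not given here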
[16] = JC-1 mitochondrial signal, unstimulated HepG2 cells – cell-based, JC-1 fluorescence, 24 h, 100 nL compound, profiling panel (AID 1167); conditions: HepG2 mitochondrial potential, higher = more signal; note: test concentration not given here
[17] = JC-1 mitochondrial signal, unstimulated adipocytes – cell-based, JC-1 fluorescence, 3T3-L1 adipocytes, 24 h, 100 nL compound, profiling panel (AID 1168); conditions: JC-1 mitochondrial fluorescence, higher = more signal, called active from +8 up or from −8 down; note: test concentration not given here
[18] = JC-1 mitochondrial signal, unstimulated myeloma cells – cell-based, JC-1 fluorescence, RPMI8226, 24 h, 100 nL compound, profiling panel (AID 1169); conditions: JC-1 mitochondrial potential fluorescence, higher = more signal; note: test concentration not given here
[19] = JC-1 mitochondrial signal, unstimulated MM1S myeloma – cell-based, JC-1 fluorescence, 24 h, 100 nL compound, profiling panel (AID 1170); conditions: MM1S mitochondrial potential, higher = more signal; note: test concentration not given here
[20] = resazurin metabolic signal in A549 cells – cell-based, resazurin fluorescence, 24 h, PK04 Diversity Set, profiling panel (AID 1171); conditions: A549 viability, higher = more signal, called active from +8 up or from −8 down; note: test concentration not given here

Chain of NADPH oxidase 4 (Homo sapiens) (Q9NPH5 whole entry, looked up): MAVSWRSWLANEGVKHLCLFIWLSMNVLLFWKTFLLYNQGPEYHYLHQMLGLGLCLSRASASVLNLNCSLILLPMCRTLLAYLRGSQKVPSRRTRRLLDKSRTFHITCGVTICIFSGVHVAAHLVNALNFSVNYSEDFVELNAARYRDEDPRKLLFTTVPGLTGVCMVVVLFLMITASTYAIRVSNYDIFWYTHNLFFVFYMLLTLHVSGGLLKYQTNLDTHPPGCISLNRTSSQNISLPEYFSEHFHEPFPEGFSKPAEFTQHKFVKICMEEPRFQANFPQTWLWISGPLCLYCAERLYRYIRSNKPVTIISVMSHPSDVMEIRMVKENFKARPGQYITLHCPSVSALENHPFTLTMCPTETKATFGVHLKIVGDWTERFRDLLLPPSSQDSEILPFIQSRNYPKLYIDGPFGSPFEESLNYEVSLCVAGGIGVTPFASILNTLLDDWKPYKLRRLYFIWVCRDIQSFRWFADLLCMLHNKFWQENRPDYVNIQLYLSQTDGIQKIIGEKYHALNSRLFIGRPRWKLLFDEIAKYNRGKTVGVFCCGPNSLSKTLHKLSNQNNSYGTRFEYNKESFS
Chain of NADPH oxidase 2 (Homo sapiens) (P04839 whole entry, looked up): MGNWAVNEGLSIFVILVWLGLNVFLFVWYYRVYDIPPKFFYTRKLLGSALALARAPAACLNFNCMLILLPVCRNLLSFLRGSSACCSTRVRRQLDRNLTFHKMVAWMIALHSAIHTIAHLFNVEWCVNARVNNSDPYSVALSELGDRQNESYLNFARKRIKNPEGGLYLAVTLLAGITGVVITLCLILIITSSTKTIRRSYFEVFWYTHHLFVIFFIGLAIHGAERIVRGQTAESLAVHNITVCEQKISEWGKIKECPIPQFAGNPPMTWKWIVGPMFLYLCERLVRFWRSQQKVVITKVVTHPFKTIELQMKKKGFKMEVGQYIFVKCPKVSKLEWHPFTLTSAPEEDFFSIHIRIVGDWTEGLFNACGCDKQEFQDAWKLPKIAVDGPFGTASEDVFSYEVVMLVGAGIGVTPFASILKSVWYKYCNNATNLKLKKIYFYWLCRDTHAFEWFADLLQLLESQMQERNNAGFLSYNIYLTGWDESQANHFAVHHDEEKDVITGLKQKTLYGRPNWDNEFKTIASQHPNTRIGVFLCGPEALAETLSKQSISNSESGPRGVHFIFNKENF
Chain of NADPH oxidase 5 (Homo sapiens) (Q96PH1 whole entry, looked up): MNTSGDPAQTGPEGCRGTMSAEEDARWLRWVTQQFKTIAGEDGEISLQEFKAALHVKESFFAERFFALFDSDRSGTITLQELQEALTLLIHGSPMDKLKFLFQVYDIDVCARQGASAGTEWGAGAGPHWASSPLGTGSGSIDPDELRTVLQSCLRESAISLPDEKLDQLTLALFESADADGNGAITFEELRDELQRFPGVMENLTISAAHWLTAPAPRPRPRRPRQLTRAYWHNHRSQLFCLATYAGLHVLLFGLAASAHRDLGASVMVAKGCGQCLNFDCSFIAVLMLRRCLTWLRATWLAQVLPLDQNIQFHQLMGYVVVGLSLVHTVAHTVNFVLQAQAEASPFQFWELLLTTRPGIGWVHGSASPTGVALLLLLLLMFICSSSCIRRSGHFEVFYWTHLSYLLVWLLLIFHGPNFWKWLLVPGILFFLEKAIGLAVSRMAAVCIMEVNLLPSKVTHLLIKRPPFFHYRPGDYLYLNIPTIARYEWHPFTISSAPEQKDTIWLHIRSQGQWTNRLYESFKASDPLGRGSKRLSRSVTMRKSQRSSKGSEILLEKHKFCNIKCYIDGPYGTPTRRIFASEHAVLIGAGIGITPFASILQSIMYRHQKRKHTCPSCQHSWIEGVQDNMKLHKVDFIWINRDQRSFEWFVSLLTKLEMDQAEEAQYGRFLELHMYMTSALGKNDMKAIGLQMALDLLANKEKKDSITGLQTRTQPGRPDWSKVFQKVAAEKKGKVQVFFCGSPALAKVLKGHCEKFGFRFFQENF

With `CO[C@@H]1COC(=O)CC=C[C@H](C)COC(=O)[C@H](C)NC(=O)CC=C[C@H]1C` the z-score [1] was -0.762 (inactive), the composite z-score [2] was -0.344 and the z-score [3] was -0.0875 (inactive). The z-score [4] was 0.193 (inactive), the z-score [5] was 0.599 (inactive) and the z-score [6] was -0.138 (inactive). The z-score [7] was -0.677, the z-score [8] was 2.01 (inactive) and the z-score [9] was 0.486 (inactive). It also gave a z-score [10] of -0.47, a z-score [11] of 0.158 and a z-score [12] of 0.31. It also gave a z-score [13] of 0.46, a z-score [14] of 0.122 and a z-score [15] of 0.353. For the same compound, the z-score [16] was 1.04, the z-score [17] was 0.214 (inactive) and the z-score [18] was -0.0124. The z-score [19] was 0.955 and the z-score [20] was 0.162 (inactive).
In the case of `C=CC[C@@H](O)c1ccc(O)c2ccccc12`, the z-score [1] is reported as 1.07 (inactive) and -0.266 (inactive), the composite z-score [2] is reported as 0.113 and 0.176 and the z-score [3] is reported as 0.964 (inactive) and 0.883 (inactive). For the same compound, the z-score [4] was 0.263 (inactive) and 0.49 (inactive), the z-score [5] was -0.379 (inactive) and -0.519 (inactive) and the z-score [6] was 0.131 (inactive) and 0.548 (inactive). For the same compound, the z-score [7] was -0.241 and 0.206, the z-score [8] was -5.68 (inactive) and -5.98 (inactive) and the z-score [9] was -1.28 (inactive) and -1.66 (inactive). For the same compound, the z-score [10] was 1.61 and 0.954, the z-score [11] was 0.292 and 0.405 and the z-score [12] was -0.0851 and -0.0172. For the same compound, the z-score [13] was 0.23 and -0.354, the z-score [14] was -2.77 and -2.68 and the z-score [15] was -3.06 and -4.28. The z-score [16] was -2.14 and -2.66, the z-score [17] was 0.0544 (inactive) and -0.0565 (inactive) and the z-score [18] was -0.887 and -0.994. The z-score [19] was -1.63 and -1.56 and the z-score [20] was -0.308 (inactive) and -0.572 (inactive).
For `CO[C@H]1COC(=O)CC=C[C@@H](C)COC(=O)[C@@H](OCc2ccccc2)C=C[C@@H]1C`, the z-score [1] was 1.08 (inactive), the composite z-score [2] was -0.334 and the z-score [3] was 1 (inactive). The z-score [4] was -0.104 (inactive), the z-score [5] was 0.362 (inactive) and the z-score [6] was -0.0412 (inactive). The z-score [7] was 0.21, the z-score [8] was 0.46 (inactive) and the z-score [9] was 1.19 (inactive). The z-score [10] was 0.308, the z-score [11] was 0.497 and the z-score [12] was 0.146. For the same compound, the z-score [13] was 0.835, the z-score [14] was 0.301 and the z-score [15] was 0.608. For the same compound, the z-score [16] was 0.952, the z-score [17] was -0.0508 (inactive) and the z-score [18] was -0.442. For the same compound, the z-score [19] was -0.414 and the z-score [20] was -0.34 (inactive).
